Measured values as given in ChEMBL document CHEMBL3988442, “University of Dundee, Small-Polar-MMV Screening Library” (2021).
Hit rate of the full screen: of about 48,000 compounds, about 13,000 (27%) showed an effect of 50% or more. The list shows a part of the results.

tested on: Wolbachia pipientis; assay: Anti-Wolbachia Cell-Based Screen; type: functional; parameters: scale not given: in the data most compounds retested in dose-response had high values; conditions: 5 µM

SMILES	Percent Effect [%]
NC(=O)c1ccc(OCC(=O)NC2CCc3c(F)cccc32)cc1 (stereo not given)	-9.741
Cn1nc(C(=O)NCc2ccccn2)c2c1CCS(=O)(=O)C2	2.968
CN(C)CCN1CCO[C@@H]2CN(C(=O)Cc3ccsc3)CC[C@@H]2C1	102.6
Cn1ccc(NC(=O)CN2C[C@H]3CC[C@@H]2CN(S(C)(=O)=O)C3)n1	4.015
CNC(=O)[C@H]1C[C@@H]2CCN(Cc3nccs3)C[C@H]2O1.O=C(O)C(F)(F)F	-7.914
Cn1ncc2c1CN(Cc1cccnc1)CC2COCC1CC1.O=C(O)C(F)(F)F.O=C(O)C(F)(F)F.O=C(O)C(F)(F)F (stereo not given)	2.893
COc1cc2c(cc1-c1nc3c(cnn3C(C)C)[nH]1)OCO2	0.2831
CC(C)n1c(=O)c2ccccc2n(CCCN(C)C)c1=O.Cl	74.16
CC(C)Cc1nc(CS(C)(=O)=O)n(-c2ccccn2)n1	-36.43
Cc1ccc(N2CCCC(c3[nH]ncc3Cc3ccccc3)C2)nn1 (stereo not given)	26.61
O=C(c1c[nH]cn1)N1CCCn2c(nnc2Cn2cccc2)C1	4.942
Cn1nc(C2CCNCC2)c2c(C(=O)NC3CC3)cc(C3CC3)nc21	128.7
COc1cc2nc(C)n(CC(=O)O)c(=O)c2cc1OC	17.35
Cc1nc2n(n1)CC(NCC(=O)NCC1(c3ccccc3)CC1)CC2 (stereo not given)	-4.512
Cc1ccc(C(=O)N2C[C@@H](NS(C)(=O)=O)[C@H](C(C)C)C2)cc1O	5.531
O=S(=O)(C1CC1)N1CC[C@H](OCC2CC2)[C@@H]1Cc1ccncc1	-12.77
CC1(C)CN(CC(F)(F)F)CCN1CC(N)=O	0.007489
Cc1cc(S(=O)(=O)N2CCCc3ccc(F)cc32)sc1C(=O)O	-10.9
C=C1C(C)(C)[C@H]2CC[C@]1(C(=O)N1CCC(Cn3cc(CO)nn3)CC1)C2	87.91
CN(C)C(C(=O)N1CCCN(C(=O)C2CCC2)CC1)c1ccccc1F (stereo not given)	-11.1
CN(C)CCOCC1CN(C(=O)N2CCCC2)Cc2ccnn2C1.O=C(O)C(F)(F)F.O=C(O)C(F)(F)F (stereo not given)	-8.834
CC(C)[C@H]1COC(=O)N1Cc1noc(-c2ccccc2)n1	-3.7

SMILES	Percent Effect [%]
C[C@@H]1CN(C(=O)C2(N3CCCCC3)Cc3ccccc3C2)C[C@H](C)O1	1.52
COC(=O)c1cc(NCC(=O)NC(N)=O)cc(C(F)(F)F)c1	4.503
CC1CCN(CC(O)CN2CCn3c(nnc3C3CC3)C2)CC1 (stereo not given)	-2.379
CC(C)c1nc(C2CCCN2CCc2ccccn2)no1 (stereo not given)	92.65
CCc1cc(O)n2nc(C3CCN(C(=O)c4ccccn4)CC3)cc2n1	117.9
O=C(c1csc(-c2cccs2)n1)N1CCCC1Cn1cccn1 (stereo not given)	4.192
Nc1c(N2CCOCC2)ncnc1N1CCOCC1	121.8
OCc1cc2ccccc2nc1NCC1CCN(CC(F)(F)F)C1 (stereo not given)	-4.701
O=C(CCSc1ccccc1F)NS(=O)(=O)c1ccc2c(c1)OCCO2	-3.97
CNC(=O)NC(=O)CSc1ccc2c(c1)CCC2	-2.658
CC(C)N(CC(=O)O)Cc1cccc(Br)c1.Cl	-4.939
CCCc1cc(C(=O)N(C)Cc2ccc(OC)c3ncccc23)n(C)n1	-87.89
Cc1ccc(CC(=O)N2CCCCC2Cn2cccn2)cn1 (stereo not given)	89.03
CC(C)c1ccc(O)c(C(=O)NCc2nncn2C)c1	-11.21
COc1c(CNC2CCc3c(Cl)cccc32)c(C)nn1C.Cl (stereo not given)	-6.251
CC(C)COCC1CN(Cc2ccsc2)Cc2ncn(C)c21 (stereo not given)	90.56
COc1cc(N2CCC3(CCN(Cc4csc(C)n4)C3=O)C2)ncn1.O=C(O)C(F)(F)F (stereo not given)	173.5
O=C(C1CCN(c2ccnc3ccc(Br)cc23)CC1)N1CCOCC1	20.8
CCc1noc(CC)c1CNC(=O)Nc1cccc([S+](C)[O-])c1 (stereo not given)	-9.563
NCc1cn(CC2CCCN(C(=O)NCCc3ccc(F)cc3)C2)nn1 (stereo not given)	-14.7
Cc1cnc(CN2CCN(C(C)c3nc(C)no3)CC2)cn1 (stereo not given)	31.99
Cc1ccc(C(=O)N2CC[C@H](Oc3cccnc3C)[C@@H](O)CC2)s1	123.3

SMILES	Percent Effect [%]
CC(NCc1ccc(OCC(N)=O)cc1)c1ccc(Cl)c(Cl)c1.Cl (stereo not given)	11.22
Cc1cn2nc(N3CCCC3C(=O)N3CCOCC3)sc2n1 (stereo not given)	-18.11
COC1CN(C(=O)COC(C)=O)CCC(=O)N(C)c2ccccc21 (stereo not given)	92.83
COCC(=O)N1CCc2c(nnn2C)C1COCCN1CCCC1.O=C(O)C(F)(F)F (stereo not given)	-0.9958
Cc1ccc2c(c1)CCC2NCc1c(C)nn(CCO)c1C.Cl (stereo not given)	9.193
CS(=O)(=O)N1CC[C@H]2O[C@@H](C(=O)NCc3ccco3)CC[C@H]21	-0.8352
Cc1cccc(CNC(=O)CC2CCN(C(=O)C(C)C)CC2)n1	83.92
CC(C)C1CN(C(=O)c2cc(F)cc3[nH]cnc23)CCS1 (stereo not given)	102.4
O=C(Cc1csc(-c2ccccc2F)n1)NCc1cccc(C(=O)O)c1	94.98
COC[C@H]1CCC[C@H]1Nc1ncnc2c1CCNCC2	95.23
O=C(CCCn1cncn1)NC1CCc2nccn2C1 (stereo not given)	92.38
CN(C)C(=O)c1ccccc1NC(=O)N[C@@H]1c2ccccc2C[C@@H]1O	-11.76
O=C(O)C(F)(F)F.O=C(c1cccc(F)c1)N1CCC2(CC1)CC(N1CCOCC1)C2	110.5
O=C(O)[C@@H]1CCN(C(=O)c2cscn2)[C@@H]1c1ccc(F)cc1	132.5
COCCCN(Cc1ccncc1)C(=O)C1COc2ccccc2C1 (stereo not given)	-18.33
O=C(O)C(F)(F)F.O=C(O)C(F)(F)F.c1cnc(N2CC[C@@H](N3CCOCC3)[C@@H]2Cc2ccncc2)nc1	-7.245
O=S1(=O)CCC(n2nc(COc3ccccc3)nc2-c2cnccn2)C1 (stereo not given)	-50.17
CCCNC(=O)CN1CCC(C(=O)Nc2cnn(CC)c2)CC1	2.919
Cc1ncc(C)c(N2CCC(Cc3ccc(Cl)cc3)(C(=O)O)CC2)n1	-13.5
Cn1ccc(CN2CCC3(CC2)CC(Nc2ccccn2)CO3)n1.O=C(O)C(F)(F)F (stereo not given)	-6.155
CCS(=O)(=O)NCCNC(=O)N(Cc1ccc(C)o1)C(C)C	-16.03
